Laboratory results reported in PubChem BioAssay AID1159580 (chemical genetic matrix, 2015).
About 2,000 (36%) of roughly 5,500 compounds were called active. Not shown: some 18% with an inconclusive outcome. No stated cut-off is given here; in the data, active means normalized growth mostly below about 0.91 (no sharp cut-off); inconclusive means no clear call, values can overlap the other calls; inactive means mostly above about 0.92. The list shows a part of the results.

Assay: chemical genetic growth profiling, strain panel (AID 1159580);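 further: tested at 20 µM; growth read once vehicle control cultures reached saturation at 30 °C; 1 = growth at the plate median or of vehicle wells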
Details: S. cerevisiae deletion strains, growth OD

Measured: normalized growth

O=C(Nc1ccc(Cl)cc1Cl)c1cnccn1
inactive: locus YAL013W, strain DEP1, stronger effect = lower value 0.943 | locus YBR229C, strain ROT2, stronger effect = lower value 0.963 | locus YCL061C, strain MRC1, stronger effect = lower value 0.98 | locus YDL101C, strain DUN1, stronger effect = lower value 0.982 | locus YDL134C, strain PPH21, stronger effect = lower value 0.989 | locus YDR150W, strain NUM1, stronger effect = lower value 0.989 | locus YEL061C, strain CIN8, stronger effect = lower value 0.95 | locus YGR078C, strain PAC10, stronger effect = lower value 0.991 | locus YHR087W, strain rtc3, stronger effect = lower value 0.973 | locus YJR043C, strain POL32, stronger effect = lower value 1.01 | locus YJR075W, strain HOC1, stronger effect = lower value 1.01 | locus YLR058C, strain SHM2 (second series), stronger effect = lower value 0.975 | locus YLR262C, strain YPT6, stronger effect = lower value 0.87 | locus YML094W, strain GIM5, stronger effect = lower value 0.91 | locus YMR219W, strain ESC1, stronger effect = lower value 0.99 | locus YMR263W, strain SAP30, stronger effect = lower value 0.966 | locus YNL153C, strain GIM3, stronger effect = lower value 0.98 | locus YNL298W, strain CLA4 (second series), stronger effect = lower value 0.911 | locus YNL322C, strain KRE1, stronger effect = lower value 0.986 | locus YNR030W, strain Alg12, stronger effect = lower value 0.94 | locus YOL006C, strain TOP1, stronger effect = lower value 0.773 | locus YPL055C, strain LGE1, stronger effect = lower value 0.9 | locus YPL241C, strain CIN2, stronger effect = lower value 0.9 | locus YPR135W, strain CTF4, stronger effect = lower value 0.768
active: locus YHR030C, strain SLT2, stronger effect = lower value 0.606 | locus YKL190W, strain CNB1, stronger effect = lower value 0.862 | locus YLR039C, strain RIC1, stronger effect = lower value 0.788 | locus YLR085C, strain ARP6, stronger effect = lower value 0.656
